In the supplement of paper PMC6555819:

Legend:
Test in all cases: PBM binding z-score (relative to random genomic background probes); higher = stronger binding; sequences stand for … in GC…GCGATTGACAGCGTAGAATGAAGG
[1] = tested on: RARb homodimer (NR concentration 270 nM)
How it was run: (§1)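 Binding buffer was PBS pH 7.4 with 2% milk, 0.02% Triton X-100, 1 mM DTT, 0.2 mg/mL BSA and 0.4 mg/ml salmon testes DNA. In it, ligand-free nuclear receptor dimers were incubated 1 h on custom Agilent 4×180K protein-binding microarrays carrying double-stranded probes. Antibodies against each partner (one per run) detected binding, and z-scores were calculated against random background probes after regression normalization of scanned fluorescence.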

[2] = tested on: RARg:RXRa (NR concentration 270 nM, RXRa partner concentration 90 nM)
How it was run: as §1

[3] = tested on: RARg homodimer (NR concentration 270 nM)
How it was run: as §1

[4] = tested on: RXRa DBDmut IVT, anti-RXR (DBD mutation: RXRa K156A/R161A, NR concentration 90 nM)
How it was run: as §1

[5] = tested on: RXRa homodimer (NR concentration 180 nM)
How it was run: as §1

[6] = tested on: THRa:RXRa (NR concentration 90 nM, RXRa partner concentration 90 nM)
How it was run: as §1

[7] = tested on: THRa homodimer (NR concentration 90 nM)
How it was run: as §1

[8] = tested on: VDR homodimer (NR concentration 270 nM)
How it was run: as §1

Row | Sequence | PBM binding z-score [1] | PBM binding z-score [2] | PBM binding z-score [3] | PBM binding z-score [4] | PBM binding z-score [5] | PBM binding z-score [6] | PBM binding z-score [7] | PBM binding z-score [8]
1 | CGTCAAAGTTCAAGGTAACGTTACAGAAAGCAGC | 4 | 5.44 | 6.2 | 4.52 | 4.96 | 2.94 | 1.13 | 3.32
2 | TCTAGTTGGTCAAGGAGGTCACACACGACGGGTA | 4.26 | 4.38 | 4.29 | 0.835 | 4.27 | 3.57 | 2.15 | 2.71
3 | TCATATAGGTAAATGATAGGTGAAAGTCCGATCT | 0.731 | 0.906 | 0.775 | 1.92 | 1.15 | 0.682 | 0.132 | 0.346
4 | CGTCAAAGTTCAAGGTAACGTACCAGAAAGCAGC | 3.97 | 5.35 | 6.14 | 4.5 | 4.54 | 3.12 | 1.39 | 3.21
5 | TGGATGAGGTTAAAGATCAGGGAACGTGGCGTCG | 1.38 | 2.75 | 1.59 | 1.46 | 4.05 | 2.88 | 1.11 | 1.42
6 | CGTCCAAGGTCAGCAAGTCAGTGAAAGCGACGTG | 3.99 | 5.01 | 6 | 2.5 | 4.02 | 3.42 | 1.67 | 1.03
7 | CAGCCAAGGTCAGGGCCAGTATAGGAGGAACGTT | 3.64 | 4.92 | 5.59 | 1.64 | 4 | 3.36 | 1.78 | 0.93
8 | AATACAGAGTCATCGTAGGCCAGAGTACGCACAG | 0.0687 | 0.22 | 0.465 | -0.473 | 0.406 | 1.69 | -0.921 | 0.0153
9 | AGAATGAGGTTAAGATGAGGGAAACAGAATACAT | 1.16 | 2.21 | 1.62 | 1.17 | 2.38 | 2.61 | 0.911 | 0.657
10 | ATATGTAGGTTAGCTGGGGTCAATCAGACTAGGC | 3.82 | 4.3 | 3.37 | 1.26 | 5.42 | 5.12 | 2.82 | 3.44
11 | ATCGAAAGGTCGATGTGAGTATAGAGAAAGGGAA | 1.41 | 3.16 | 3.01 | 1.16 | 2.9 | 1.37 | -0.864 | 0.177
12 | CCGACTGGGGCAAAGTTACCATAACGCACAGCCA | -0.231 | 0.149 | 0.374 | 0.41 | 0.344 | -0.336 | -0.499 | -0.275
13 | TCAAATAGGTAAAAGGTGAAAGTCGGTGTGGTAA | 2.05 | 1.86 | 1.07 | 2.15 | 3.26 | 1.77 | 0.3 | 0.497
14 | GCGACTGGGGCAAATCAGGTTACCATAAGGTTGG | 1.4 | 0.714 | 0.619 | -0.00232 | 0.576 | 4.22 | 0.742 | -0.198
15 | GCTTGTAGATCCAGGTTAAGAAAGACTAAGCTAA | -0.153 | -0.172 | -0.0642 | -0.00816 | -0.0609 | 0.485 | -0.162 | -0.0555
16 | CCTGCTAGGTCAATCGTCAGCTAAAGCAGCTCGC | 2.83 | 3.59 | 4.42 | 1.78 | 2.15 | 2.11 | 0.36 | -0.0155
17 | CAAACTAGATCACCGGAAGGTCAAAGTCCGCATG | 4.03 | 4.08 | 2.88 | 0.674 | 3.47 | 2.76 | 1.06 | 2.12
18 | CAAACTAGGTCACAGAGGTCCAAGTCCGTGCGTA | 3.68 | 4.67 | 5.11 | 1.99 | 3.35 | 3.83 | 1.52 | 2.2
19 | TCTATTAGTTGATCAGGGCAACCGAAACAGCGGA | 0.681 | 0.484 | 0.555 | 1.15 | 0.519 | 0.815 | 0.591 | 0.203

Row | Sequence | PBM binding z-score [1] | PBM binding z-score [2] | PBM binding z-score [3] | PBM binding z-score [4] | PBM binding z-score [5] | PBM binding z-score [6] | PBM binding z-score [7] | PBM binding z-score [8]
20 | CCGACTGGGGCAAGGTTGCCATAACGCACAGCCA | 0.376 | 0.327 | 0.556 | -0.586 | 0.107 | 0.0473 | -0.389 | -0.526
21 | CGTCCAAGGTCAAGGCCAGTGAAAGAGACTCGAA | 3.8 | 5.88 | 6.13 | 3.31 | 5.24 | 3.71 | 2.15 | 1.61
22 | CCTGGTAGGTCATGGTCAGCTAATCTACAGTATG | 3.07 | 4.23 | 4.8 | 0.728 | 3.62 | 2.22 | 0.615 | 0.706
23 | CAGCCTAGGTCAGGGCCAGTTTAGGAGGAACGTT | 2.63 | 3.06 | 3.48 | 0.133 | 1.63 | 2.2 | 0.659 | -0.142
24 | TCATATAGGTAAAGGTGAAAGCCGAACGATATGA | 1.16 | 1.44 | 1.18 | 0.508 | 1.93 | 1.47 | -0.707 | -0.196
25 | GCCCGGAGGACAAGGTCAGAGCTTTGTCCGTAGA | 3.19 | 2.99 | 3.62 | 0.344 | 2.04 | 2.92 | 1.67 | 0.864
26 | TTTACAGGGTCAAAGGCCAGAGTACGAATGTCGA | 3.46 | 5.91 | 5.11 | 3.13 | 6.94 | 3.63 | 0.893 | 2.97
27 | GCTATTAGTTGAAAGGGGAACCGAATGATTCTCG | -0.167 | 0.105 | 0.00369 | 0.78 | 0.144 | 0.00231 | -0.215 | -0.125
28 | TCTTGTAGATCAAGCTGGTTAAGAAAGCCTGAGT | -0.589 | -0.384 | -0.528 | 0.614 | -0.39 | -0.367 | -0.87 | -0.547
29 | CCGAGTAGGTTATGGCGCATTCAGGCAACGGTGA | 0.598 | 0.0806 | 0.1 | -0.0161 | 0.365 | 0.169 | 0.321 | -0.2
30 | AAAATGAGGTTACCAAAGATCAGGGAAACGCTTG | 0.885 | 2.37 | 1.81 | 1.54 | 2.93 | 3.06 | 0.766 | 0.152
31 | TCTGCTAGGTCAGTTGGTCAGCTAGCGAGCTGCC | 2.51 | 2.7 | 3.71 | 0.477 | 0.644 | 1.18 | -0.284 | -0.49
32 | ACTATTAGGTGACTTAGGGCAACCGATACGACGC | 1.39 | 1.18 | 1.29 | 0.234 | 0.903 | 2.76 | 0.89 | -0.344
33 | ATCGAAAGTTCGAAGGTGAGTATACCCACCCGAA | 0.995 | 1.82 | 1.51 | 1.94 | 2 | 0.601 | -0.388 | 1.07
34 | TCTAGTTGGTCAAAGGTCACACGCTCGAAATGCG | 5.31 | 7.41 | 6.67 | 1.72 | 8.75 | 4.01 | 2.09 | 2.92
35 | AGAATGAGGTTATTAAGATCAGGGACTTGCGGTC | 0.973 | 1.12 | 0.814 | 1.92 | 1.82 | 2.09 | 0.617 | 1.36
36 | TCTAGTTGGTCAAAGGTCATACACTCGAAATGCG | 5.06 | 6.94 | 5.49 | 2.31 | 8.07 | 4.15 | 1.94 | 3.4
37 | TCATATAGGTAGTACAGGTGAAAGTCGGCATCTA | 0.475 | 0.549 | 0.317 | 1.32 | 1.02 | 0.404 | 0.361 | 0.606
38 | AGAACGTGGGCAATGAGTTGATAGCACGGGTGGC | -0.41 | -0.369 | -0.147 | -0.174 | 0.0338 | -0.628 | -0.889 | 0.376

Row | Sequence | PBM binding z-score [1] | PBM binding z-score [2] | PBM binding z-score [3] | PBM binding z-score [4] | PBM binding z-score [5] | PBM binding z-score [6] | PBM binding z-score [7] | PBM binding z-score [8]
39 | GCTTGTAGGTCAAGGTTAAGAAAGACTAAGCTAA | 3.22 | 4.98 | 5.18 | 1.26 | 4.8 | 2.91 | 0.735 | 0.622
40 | CCGACTGGGGGATAAGGTTACCATAAGCCAGCCC | 1.05 | 1.12 | 0.756 | -0.00884 | 1.21 | 2.51 | 2.11 | 0.491
41 | ATCGAAAGGTTGTGAGGTGAGTATACAGAAAGGC | 1.22 | 1.14 | 1.19 | -0.0955 | 1.24 | 2.23 | 1.49 | 0.162
42 | CTACCAAGGTGAACAAGCTCGTTGATTACTATTC | 0.567 | 0.606 | 0.761 | 0.373 | 0.526 | 1.63 | 0.878 | -0.237
43 | CTCTAAAGGTCGTGCTCAGGTGAGTATACCAAAC | 2.96 | 5.08 | 3.88 | 2.33 | 4.64 | 4.37 | 1.31 | 1.37
44 | CCTTACGGGTCACGAGGTTATAGTACGACGAGCG | 3.95 | 6.29 | 6 | 1.55 | 7.51 | 3.87 | 1.19 | 2.14
45 | CGACCGAGGGCATGAGTTGATAGCAAATGCCGAT | 0.812 | 1.35 | 1.89 | 1.81 | 0.547 | 1.01 | -0.126 | 1.48
46 | CCAGACACGTGAAAGGTAACTCAGTCTGGTACGC | -0.128 | -0.098 | 0.0725 | 0.166 | 0.263 | 0.166 | -0.268 | -0.17
47 | CCTCGGAGGAGAACAGGAGGTCAGAGCTGCCAGA | 2.87 | 2.04 | 1.63 | -0.274 | 1.76 | 2.21 | 0.793 | 0.851
48 | ACTAGTTGGTCATCTGAGGTCACACACAATTCGG | 4.29 | 4.22 | 4.23 | 1.93 | 4.26 | 5.17 | 5.44 | 4.23
49 | CGAACTAGGTCATCCAGGACAGAGAATACATTGA | 2.81 | 4.02 | 4.59 | 2.33 | 3.1 | 3.49 | 1.8 | 1.64
50 | AGAATGAGGTTGTACGTAGATCAGGGAAGAAAGT | 0.561 | 0.15 | 0.156 | 0.679 | 0.32 | 0.638 | 0.288 | 0.389
51 | TCGGGTAGGTTACCAATGGGGCATTCAGCTTTCT | 1.04 | 1.63 | 0.754 | 0.101 | 0.683 | 0.482 | 0.377 | 0.0681
52 | ATCTCTAGGTAAAAGTTCAGTGAATCCCGAGGAT | 2.42 | 1.68 | 2.06 | 0.516 | 1.54 | 1.24 | 0.375 | 1.7
53 | ACTAGTTGGACAGCTGAGGTCACACACAATTCGG | 4.06 | 3.66 | 3.43 | 1.09 | 3.85 | 4.57 | 4.93 | 2.99
54 | GCTAGCAGGGCATTTGGGTCACTCAATGACGGGC | 1.89 | 1.32 | 1.26 | 0.672 | 1.16 | 2.07 | 0.291 | 0.573
55 | TCCTGTAGATCAAAGGTTAAGAAAGCCGAAGCCT | 1.39 | 1.89 | 0.87 | 0.61 | 3.17 | 1.24 | -0.54 | -0.182
56 | TCATATAGTTAATACAGGTGAAAGTCGGCATCTA | 0.692 | 0.857 | 0.789 | 2.12 | 1.2 | 1.02 | 0.515 | 0.657
